This is an account of results in PubChem BioAssay.

The target in assay [1] is Albumin (Bos taurus) (UniProt P02769). Nature of the assay: compounds binding labelled BSA control protein – biochemical, small-molecule microarray, Alexa647 label, 635/667 nm fluorescence, artefact control for SMM control protein annotation, profiling panel (AID 1118).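 Further: score merges 667 nm emission intensity and signal-to-noise per printed compound spot.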 As to conditions: BSA-A647 binding, fluorescence 635 nm, higher = more signal.
Sequence of Albumin (Bos taurus) (P02769 whole entry, looked up): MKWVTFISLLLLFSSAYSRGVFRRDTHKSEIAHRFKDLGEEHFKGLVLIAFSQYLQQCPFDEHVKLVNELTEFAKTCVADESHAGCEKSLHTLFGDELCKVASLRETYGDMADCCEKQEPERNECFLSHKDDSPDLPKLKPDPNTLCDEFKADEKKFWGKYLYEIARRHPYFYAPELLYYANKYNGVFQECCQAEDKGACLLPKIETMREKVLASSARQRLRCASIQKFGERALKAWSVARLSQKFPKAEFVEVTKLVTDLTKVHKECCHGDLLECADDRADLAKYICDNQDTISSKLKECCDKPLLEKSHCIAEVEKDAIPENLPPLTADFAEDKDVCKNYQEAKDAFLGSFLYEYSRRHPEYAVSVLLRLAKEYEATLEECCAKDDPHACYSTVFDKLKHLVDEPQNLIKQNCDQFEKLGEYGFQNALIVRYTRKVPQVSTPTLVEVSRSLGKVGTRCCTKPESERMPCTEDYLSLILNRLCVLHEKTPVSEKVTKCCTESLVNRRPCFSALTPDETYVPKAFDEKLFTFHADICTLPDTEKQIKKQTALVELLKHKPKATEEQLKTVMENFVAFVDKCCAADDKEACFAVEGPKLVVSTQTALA
Assay [2] in a line: probe aXIP binding to arrayed compounds – biochemical, NeuroSMM set, 635/667 nm fluorescence, primary screen (AID 1119).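 Further: probe is the protein aXip251-270 applied at 1 µg/mL to compound-printed slides; binding of probe to printed compounds measured as 667 nm fluorescence plus signal to noise.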 Conditions: small-molecule microarray, higher = more signal, called active from +8 up or from −8 down.
Assay [3] in a line: probe aNOTCH3 binding on compound microarray – biochemical, small-molecule microarray, 635/667 nm fluorescence, primary screen (AID 1120).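 Further: probe is a biotin-tagged antibody raised against NOTCH3 rather than NOTCH3 protein; score merges spot fluorescence near 667 nm with spot signal to noise.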 As to conditions: higher = more signal.
The nature of assay [4]: probe aNOTCH2 binding on compound microarray – biochemical, small-molecule microarray, 635/667 nm fluorescence, primary screen (AID 1121).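 Further: score merges feature fluorescence read at 667 nm with its signal to noise.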 As to conditions: higher = more signal.
Assay [5] concerns the target Carbonic anhydrase 2 (Homo sapiens) (UniProt P00918). Nature of the assay: compounds binding carbonic anhydrase 2 – biochemical, small-molecule microarray, Alexa647-labelled CAII, profiling panel (AID 1122). As to conditions: CAII-A647 binding fluorescence, higher = more signal.
Assay [6] can be described thus: COS7 lysate on small-molecule microarray, probe aHis, 635 nm (AID 1123).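 Further: z-score combines 667nm fluorescence intensity with signal-to-noise per printed compound spot.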 Conditions: COS7 cell lysate, fluorescence, higher = more signal.
A short description of assay [7]: probe aLAP1 signal on lysate-treated microarray – cell lysate, small-molecule microarray, COS7 lysate, primary screen (AID 1124).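 Further: lysate comes from COS7 cells expressing LAP1 and is applied at 0.3 µg/mL; score merges spot fluorescence near 667 nm with signal-to-noise over triplicate slides.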 As to conditions: probe aLAP1, fluorescence, higher = more signal.
The subject of assay [8] is Sam68 (KHDRBS1). Put plainly: compounds binding KHDRBS1 protein – biochemical, small-molecule microarray, 635 nm fluorescence, primary screen (AID 1125).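 Further: score merges 667 nm channel intensity with signal to noise over triplicate slides.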 As to conditions: higher = more signal.
Assay [9] has as its system Chordin-like protein 2 (CHRDL2). Put plainly: compounds binding chordin-like 2 – biochemical, small-molecule microarray, 635 nm fluorescence, primary screen (AID 1126).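 Further: printed compound slides probed with Chrdl2 protein at 4 µg/mL for 1 h at 4 C; score merges 667 nm emission intensity with signal to noise over three replicate slides.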 Conditions: fluorescence 635 nm, higher = more signal.
The target of assay [10] is Concanavalin-A (Canavalia ensiformis) (UniProt P02866). Put plainly: compounds binding concanavalin A lectin – biochemical, small-molecule microarray, Alexa647 label, 635 nm, artefact control for SMM control protein annotation, primary screen (AID 1127).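 Further: z combines 667 nm emission intensity with signal-to-noise across three replicate slides.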 As to conditions: ConA-A647 binding fluorescence, higher = more signal.
Sequence of Concanavalin-A (Canavalia ensiformis) (P02866 whole entry, looked up): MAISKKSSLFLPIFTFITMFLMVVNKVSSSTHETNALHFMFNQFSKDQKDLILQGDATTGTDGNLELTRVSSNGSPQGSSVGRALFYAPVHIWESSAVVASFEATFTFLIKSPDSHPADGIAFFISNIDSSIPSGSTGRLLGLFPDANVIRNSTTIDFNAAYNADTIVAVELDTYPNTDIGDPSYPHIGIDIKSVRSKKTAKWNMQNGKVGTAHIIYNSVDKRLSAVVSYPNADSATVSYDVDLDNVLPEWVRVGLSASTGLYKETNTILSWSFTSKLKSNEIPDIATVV

Structures are written as SMILES. The source made the active and inactive calls.

In the case of `CN1C(=O)C2C=CC(C(O)c3ccc(I)cc3)N(N(c3ccccc3)c3ccccc3)C2C1=O` (stereo not given), the composite z-score in assay [1] was 0.626; in assay [3], -0.0328; in assay [4], 0.0129; in assay [5] it was 0.243; in [6], 0.307; in assay [7], 0.249. The composite z-score in [8] is -0.397; in assay [9] it was 0.0635; in assay [10], 0.326. Further, the composite Z-score in assay [2] was 0.263 (inactive).

As to `Cc1ccc(S[C@]2(C(=O)NC3CC3)CC(=O)N(C3Cc4ccccc4C3)[C@@H]2c2ccc(CO)cc2I)cc1`, the composite z-score was -0.15 in assay [1]; -0.283 in [3]; -0.121 in assay [4]; 0.535 in [5]; 0.897 in [6]; 1.68 in assay [7]. Also, the results for the composite z-score in assay [8], in [9] and in assay [10] were -0.5, -0.486 and 0.0714, respectively. Moreover, in assay [2], the composite Z-score is -0.216 (inactive).

With `CC(C)c1ccc(NN2C(C(O)C3=C[C@H]4C[C@@H](C3)C4(C)C)C=CC3C(=O)N(c4ccccc4)C(=O)C32)cc1` (stereo not given in full), the composite z-score amounted to 0.97 in assay [1]; 0.333 in [3]; 0.248 in assay [4]; 0.662 in [5]; 2.04 in assay [6]; 1.09 in [7]. For the same molecule, the composite z-score in assay [8] was 1.17; in [9], 0.4; in assay [10] it was 1.12. Further, the composite Z-score in assay [2] is 0.378 (inactive).

For `O=C1C[C@@](C(=O)NCC(F)(F)F)(c2ccc([N+](=O)[O-])cc2)[C@@H](c2ccc(CO)cc2I)N1CC12CC3CC(CC(C3)C1)C2`, the composite z-score is 0.506 in assay [1]; -0.056 in [3]; -0.13 in [4]; 0.517 in assay [5]; 1.48 in [6]; 1.15 in assay [7]. In addition, the composite z-score in assay [8] was 1.29; in assay [9], -0.0117; in assay [10], 1.12. For the same molecule, the composite Z-score in assay [2] was 0.0839 (inactive).

On to `Cc1ccc(S[C@]2(C(=O)NCc3ccccc3)CC(=O)N(Cc3ccccc3C(F)(F)F)[C@@H]2c2ccc(CO)cc2I)cc1`, for which the composite z-score was 0.269 in [1]; -0.242 in assay [3]; -0.0417 in assay [4]; 0.815 in assay [5]; 1.2 in [6]; 1.04 in [7]. Moreover, the results for the composite z-score in assay [8], in assay [9] and in assay [10] were -0.0245, -0.175 and -0.546, respectively. Moreover, in assay [2], the composite Z-score is -0.915 (inactive).

On to `COc1ccc(C(=O)Nc2cccc(CN3C(=O)[C@]4(O[C@H](CC(=O)N(CCO)Cc5ccccc5)[C@@H]([Si](C)(C)c5ccc(OC)cc5)[C@@H]4C)c4ccccc43)c2)cc1`, for which the composite z-score was -0.211 in assay [1]; 0.0141 in assay [3]; -0.046 in [4]; 0.325 in assay [5]; 1.51 in assay [6]; -0.0351 in assay [7]. Besides, the composite z-score stood at 0.775 in [8], 0.972 in [9] and 0.762 in [10]. Also, the composite Z-score in [2] was 0.264 (inactive).

For the molecule `CC[C@H]1C2=C3C(CC[C@H]4C(OCc5ccc(F)cc5C(F)(F)F)OC[C@](C)([C@@H]34)N(C(=O)OC(C)(C)C)C2)C(COC(C)=O)C1COC(C)=O` (stereo not given in full), the composite z-score in assay [1] is 0.761; in assay [3] it was 0.335; in [4], 0.173; in [5], 0.345; in [6], 2.76; in assay [7], 0.2. In addition, the composite z-score in [8] is 1.29; in assay [9], -1.23; in assay [10] it was 0.957. The composite Z-score in [2] is -0.0238 (inactive).

Turning to `CO[C@H]1O[C@H](CO)[C@@H](OC(=O)Nc2cccc(F)c2)[C@H](OC(=O)Nc2ccc3c(c2)OCO3)[C@@H]1OC(=O)Nc1ccc2c(c1)OCO2`, the composite z-score was 0.364 in assay [1]; 0.15 in assay [3]; -0.0247 in assay [4]; 0.753 in assay [5]; 1.64 in [6]; 0.678 in assay [7]. For the same molecule, the results for the composite z-score in [8], in assay [9] and in assay [10] were 1.32, 0.149 and 0.708, respectively. For the same molecule, the composite Z-score in assay [2] was 0.942 (inactive).

On to `O=C1NC(=O)C2C1C=CC(C(O)C1CCCCC1)N2Nc1ccccn1` (stereo not given), for which the composite z-score was 0.516 in assay [1]; 0.0351 in [3]; -0.0422 in [4]; 0.827 in [5]; 1.36 in [6]; -0.636 in assay [7]. Also, the composite z-score in [8] was 0.233; in assay [9], 0.342; in assay [10], 0.898. Also, the composite Z-score in assay [2] is 0.468 (inactive).

For `NCCCCCCNC(=O)[C@@H]1C[C@@H]2C(=O)NCC(=O)N2[C@@H]1c1cccc(OCCO)c1`, the composite z-score in assay [1] came out at 0.432; in [3], 0.155; in [4], 0.0001; in assay [5], 0.695; in [6] it was 1.47; in assay [7], 0.758. Further, the composite z-score in assay [8] turned out to be 1.2; in assay [9], 1.18; in [10] it was 0.828. The composite Z-score in [2] was 0.671 (inactive).

With `C=C(/C=C\CNS(=O)(=O)c1ccc(C)cc1)[C@H](O)[C@H]1CCCN1S(=O)(=O)c1ccccc1[N+](=O)[O-]`, the composite z-score in assay [1] is 0.678; in assay [3] it was 0.0026; in assay [4] it was -0.147; in assay [5], 0.319; in assay [6] it was 0.119; in assay [7], -0.538. Further, the composite z-score in assay [8] was determined as 0.127; in assay [9], 0.411; in [10] it was 0.152. In [2], the composite Z-score was -0.429 (inactive).

As for `CC1CC/C=C\[C@H]2OC34C=CCN(C(C)C)C(=O)[C@H]3N(C(C)CO)C(=O)[C@@H]4C2C(=O)O1` (stereo not given in full), the composite z-score was 0.702 in assay [1]; -0.162 in [3]; -0.115 in [4]; 0.418 in assay [5]; -0.406 in [6]; -0.108 in assay [7]. The composite z-score in assay [8] is -0.26; in assay [9], -0.337; in [10], -0.0657. Moreover, the composite Z-score in assay [2] is 0.439 (inactive).

In the case of `COc1ccc(C(O)C2C=CC3C(=O)N(C)C(=O)C3N2Nc2ccccc2)cc1` (stereo not given), the composite z-score in assay [1] came to 0.986; in [3], 0.344; in assay [4] it was 0.0753; in [5] it was 0.376; in assay [6], 2.87; in [7] it was 0.388. For the same molecule, the composite z-score was 1.28 in assay [8], -0.224 in assay [9] and 1.17 in assay [10]. For the same molecule, the composite Z-score in assay [2] was 0.195 (inactive).

In the case of `COCCOC(=O)N1C(=O)[C@@]2(c3cc(C#CCNC(N)=O)ccc31)[C@H](C(=O)N1CCN(c3ncccn3)CC1)[C@H]1C(=O)O[C@H](c3ccccc3)[C@H](c3ccccc3)N1[C@@H]2c1ccc(O)cc1`, the composite z-score was 0.526 in [1]; -0.457 in assay [3]; -0.292 in assay [4]; 0.371 in assay [5]; -0.864 in [6]; 0.555 in assay [7]. Moreover, the composite z-score in [8] was -0.396; in assay [9], -0.956; in [10], -0.785. In assay [2], the composite Z-score was -0.453 (inactive).

Consider `CC(CO)N1C(=O)[C@@H]2[C@H]3C(=O)OCC=C[C@H]3OC23C=CCN(c2ccc4ccccc4c2)C(=O)[C@@H]13` (stereo not given in full), for which the composite z-score in assay [1] was 0.876; in assay [3] it was -0.381; in [4] it was -0.132; in [5], 0.324; in [6], -0.312; in assay [7] it was -0.139. Besides, the composite z-score in assay [8] is -0.892; in assay [9], -1.66; in [10], -0.387. Also, the composite Z-score in assay [2] was 0.0987 (inactive).

Regarding `C=CCNC(=O)[C@H]1[C@@H]2C(=O)O[C@@H](c3ccccc3)[C@@H](c3ccccc3)N2[C@@H](c2ccc(OCCO)cc2)[C@]12C(=O)N(C(=O)OCCOC)c1ccc(C#CCNC(N)=O)cc12`, the composite z-score in assay [1] is 0.452; in [3] it was 0.0927; in assay [4], -0.0132; in assay [5], 0.396; in assay [6], 1.73; in assay [7], 0.812. Besides, the composite z-score in assay [8] is 1.22; in [9], 0.742; in assay [10], 1.11. Also, the composite Z-score in assay [2] is -0.0518 (inactive).
